Source: article PMC7862700, “An all-to-all approach to the identification of sequence-specific readers for epigenetic DNA modifications on cytosine”

Assays:
Experiment in all cases: DAPPL (digital affinity profiling via proximity ligation, sequencing); 10 mM Tris-HCl pH 7.5, 50 mM NaCl, 1 mM DTT, 4% glycerol, room temperature, 30 min; GST-TFs on glutathione beads, 16-mer random dsDNA library, 0.1% formaldehyde crosslink after washing; high values mean tight binding
FEV = biological target: T1, FEV (Homo sapiens, UniProt Q99581 1-238); conditions: protein: recombinant; tags: N-terminal GST; dsDNA, one strand shown
T1 sequence: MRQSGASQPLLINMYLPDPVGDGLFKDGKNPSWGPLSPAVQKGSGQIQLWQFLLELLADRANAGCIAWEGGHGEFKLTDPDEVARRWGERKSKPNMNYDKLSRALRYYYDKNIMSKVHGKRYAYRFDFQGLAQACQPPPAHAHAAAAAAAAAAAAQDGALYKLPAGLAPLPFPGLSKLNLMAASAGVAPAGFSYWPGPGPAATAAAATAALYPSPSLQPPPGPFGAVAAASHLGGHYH
In short: (§1)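 Binding signal is given per hexamer as its read frequency for a factor divided by its frequency in the tag-only sample. GST-fused human transcription factors were expressed in yeast, captured on glutathione beads, barcoded with DNA and pooled with that sample, then incubated with 200 nmole of a 16-mer random double-stranded DNA library in Tris/NaCl/DTT/glycerol buffer for 30 min at room temperature. The pools were then washed, crosslinked, proximity-ligated, amplified by PCR and sequenced on an Illumina NextSeq500.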

ETV5 = ETV5 (Homo sapiens, UniProt P41161 1-510); conditions: protein: recombinant; tags: N-terminal GST; dsDNA, one strand shown
In short: as §1

HSF1 = HSF1 (Homo sapiens, UniProt Q00613 1-529); conditions: protein: recombinant; tags: N-terminal GST; chain copies: 3; dsDNA, one strand shown
In short: as §1

SPIC = biological target: T2, SPIC (Homo sapiens, UniProt Q8N5J4 1-248); conditions: protein: recombinant; tags: N-terminal GST; dsDNA, one strand shown
T2 sequence: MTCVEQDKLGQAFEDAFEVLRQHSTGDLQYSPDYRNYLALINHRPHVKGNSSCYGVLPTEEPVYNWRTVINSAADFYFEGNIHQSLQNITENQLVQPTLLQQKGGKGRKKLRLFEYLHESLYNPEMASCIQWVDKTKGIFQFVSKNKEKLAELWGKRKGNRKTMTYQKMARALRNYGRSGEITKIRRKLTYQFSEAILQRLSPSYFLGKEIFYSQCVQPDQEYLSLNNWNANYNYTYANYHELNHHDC
In short: as §1

ELF4 = ELF4 (Homo sapiens, UniProt Q99607 1-663); conditions: protein: recombinant; tags: N-terminal GST; dsDNA, one strand shown
In short: as §1

ELK4 = biological target: T3, ELK4 (Homo sapiens, UniProt P28324-2 1-405); conditions: protein: recombinant; tags: N-terminal GST; dsDNA, one strand shown
T3 sequence: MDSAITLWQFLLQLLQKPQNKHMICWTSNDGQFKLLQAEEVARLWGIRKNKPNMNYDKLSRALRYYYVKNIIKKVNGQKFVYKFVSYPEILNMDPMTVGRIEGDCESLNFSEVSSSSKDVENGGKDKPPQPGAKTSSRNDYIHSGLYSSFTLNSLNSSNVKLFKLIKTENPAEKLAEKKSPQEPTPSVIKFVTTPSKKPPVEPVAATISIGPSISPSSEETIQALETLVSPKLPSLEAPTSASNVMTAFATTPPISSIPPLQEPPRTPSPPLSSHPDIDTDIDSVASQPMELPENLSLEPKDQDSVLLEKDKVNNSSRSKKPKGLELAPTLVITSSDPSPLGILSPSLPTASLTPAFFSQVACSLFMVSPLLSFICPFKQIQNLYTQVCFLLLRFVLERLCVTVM
In short: as §1

ETV2 = biological target: T4, ETV2 (Homo sapiens, UniProt O00321 1-342); conditions: protein: recombinant; tags: N-terminal GST; dsDNA, one strand shown
T4 sequence: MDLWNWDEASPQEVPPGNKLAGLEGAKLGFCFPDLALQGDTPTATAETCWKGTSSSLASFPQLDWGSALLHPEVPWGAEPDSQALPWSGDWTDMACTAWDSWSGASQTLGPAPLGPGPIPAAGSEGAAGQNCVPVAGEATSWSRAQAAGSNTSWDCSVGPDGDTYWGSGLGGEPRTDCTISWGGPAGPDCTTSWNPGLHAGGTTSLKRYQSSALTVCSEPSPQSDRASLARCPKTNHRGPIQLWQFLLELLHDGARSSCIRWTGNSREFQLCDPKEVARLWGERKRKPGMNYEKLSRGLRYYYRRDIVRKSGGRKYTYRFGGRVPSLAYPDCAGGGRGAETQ
In short: as §1

ELF3 = biological target: T5, ELF3 (Homo sapiens, UniProt P78545 1-371); conditions: protein: recombinant; tags: N-terminal GST; dsDNA, one strand shown
T5 sequence: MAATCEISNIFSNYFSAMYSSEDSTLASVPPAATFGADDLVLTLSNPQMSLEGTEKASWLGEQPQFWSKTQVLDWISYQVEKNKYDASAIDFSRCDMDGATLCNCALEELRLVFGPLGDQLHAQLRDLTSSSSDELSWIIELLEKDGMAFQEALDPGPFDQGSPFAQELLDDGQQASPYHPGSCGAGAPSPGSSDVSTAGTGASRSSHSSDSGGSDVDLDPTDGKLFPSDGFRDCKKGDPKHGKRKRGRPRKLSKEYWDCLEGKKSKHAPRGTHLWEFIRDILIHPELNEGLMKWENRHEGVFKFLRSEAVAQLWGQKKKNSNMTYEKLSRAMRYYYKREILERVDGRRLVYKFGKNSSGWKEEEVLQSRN
In short: as §1

CRX = CRX (Homo sapiens, UniProt O43186 1-299); conditions: protein: recombinant; tags: N-terminal GST; dsDNA, one strand shown
In short: as §1

ETV1 = ETV1 (Homo sapiens, UniProt P50549 1-477); conditions: protein: recombinant; tags: N-terminal GST; dsDNA, one strand shown
In short: as §1

ERF = biological target: T6, ERF (Homo sapiens, UniProt P50548 1-548); conditions: protein: recombinant; tags: N-terminal GST; dsDNA, one strand shown
T6 sequence: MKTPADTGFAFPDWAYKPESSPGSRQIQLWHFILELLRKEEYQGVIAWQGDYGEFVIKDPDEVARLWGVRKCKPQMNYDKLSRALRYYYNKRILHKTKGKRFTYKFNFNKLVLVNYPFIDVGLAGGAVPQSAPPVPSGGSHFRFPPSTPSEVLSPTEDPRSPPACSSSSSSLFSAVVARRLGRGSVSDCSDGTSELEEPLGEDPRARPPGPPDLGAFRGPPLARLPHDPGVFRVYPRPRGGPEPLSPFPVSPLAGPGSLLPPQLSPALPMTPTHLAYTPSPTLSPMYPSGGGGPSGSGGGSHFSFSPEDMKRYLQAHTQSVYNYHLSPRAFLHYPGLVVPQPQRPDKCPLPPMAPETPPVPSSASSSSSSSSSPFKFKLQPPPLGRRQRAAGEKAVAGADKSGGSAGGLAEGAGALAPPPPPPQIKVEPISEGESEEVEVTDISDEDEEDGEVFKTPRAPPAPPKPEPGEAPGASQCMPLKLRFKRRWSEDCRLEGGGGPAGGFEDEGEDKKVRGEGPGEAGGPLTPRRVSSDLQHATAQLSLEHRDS
In short: as §1

ETV3L = biological target: T7, ETV3L (Homo sapiens, UniProt Q6ZN32 1-361); conditions: protein: recombinant; tags: N-terminal GST; dsDNA, one strand shown
T7 sequence: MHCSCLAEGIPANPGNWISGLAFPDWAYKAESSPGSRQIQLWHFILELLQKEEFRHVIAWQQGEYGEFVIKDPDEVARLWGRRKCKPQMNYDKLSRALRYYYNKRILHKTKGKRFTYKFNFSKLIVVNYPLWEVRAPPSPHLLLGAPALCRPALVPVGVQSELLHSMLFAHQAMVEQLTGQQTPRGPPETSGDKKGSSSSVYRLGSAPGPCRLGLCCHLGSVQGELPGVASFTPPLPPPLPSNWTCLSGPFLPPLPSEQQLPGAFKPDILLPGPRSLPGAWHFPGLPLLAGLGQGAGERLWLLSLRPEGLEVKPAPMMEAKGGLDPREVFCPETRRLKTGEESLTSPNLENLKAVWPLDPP
In short: as §1

ETS2 = biological target: T8, ETS2 (Homo sapiens, UniProt P15036 1-469); conditions: protein: recombinant; tags: N-terminal GST; dsDNA, one strand shown
T8 sequence: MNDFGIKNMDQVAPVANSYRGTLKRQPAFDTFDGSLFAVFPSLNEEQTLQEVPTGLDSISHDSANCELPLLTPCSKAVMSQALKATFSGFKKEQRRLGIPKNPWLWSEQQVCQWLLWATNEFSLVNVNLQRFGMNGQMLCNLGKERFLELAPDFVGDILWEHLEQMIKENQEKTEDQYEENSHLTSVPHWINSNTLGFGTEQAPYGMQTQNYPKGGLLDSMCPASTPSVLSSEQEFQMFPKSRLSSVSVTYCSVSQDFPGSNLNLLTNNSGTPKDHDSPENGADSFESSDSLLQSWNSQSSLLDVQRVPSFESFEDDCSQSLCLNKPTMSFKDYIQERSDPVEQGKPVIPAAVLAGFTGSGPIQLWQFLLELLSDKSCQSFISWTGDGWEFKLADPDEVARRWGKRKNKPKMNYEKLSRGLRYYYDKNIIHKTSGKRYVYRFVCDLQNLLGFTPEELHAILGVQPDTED
In short: as §1

SPDEF = biological target: T9, SPDEF (Homo sapiens, UniProt O95238 1-335); conditions: protein: recombinant; tags: N-terminal GST; dsDNA, one strand shown
T9 sequence: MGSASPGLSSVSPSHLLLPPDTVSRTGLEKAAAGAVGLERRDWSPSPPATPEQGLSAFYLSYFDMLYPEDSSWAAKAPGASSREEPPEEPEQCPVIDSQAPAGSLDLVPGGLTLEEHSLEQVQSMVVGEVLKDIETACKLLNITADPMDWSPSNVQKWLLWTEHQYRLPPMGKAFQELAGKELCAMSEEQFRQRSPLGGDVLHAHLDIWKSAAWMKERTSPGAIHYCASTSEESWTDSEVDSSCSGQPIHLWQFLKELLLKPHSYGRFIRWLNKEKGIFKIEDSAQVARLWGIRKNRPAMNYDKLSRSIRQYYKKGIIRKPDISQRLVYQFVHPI
In short: as §1

ETV7 = biological target: T10, ETV7 (Homo sapiens, UniProt Q9Y603 1-341); conditions: protein: recombinant; tags: N-terminal GST; dsDNA, one strand shown
T10 sequence: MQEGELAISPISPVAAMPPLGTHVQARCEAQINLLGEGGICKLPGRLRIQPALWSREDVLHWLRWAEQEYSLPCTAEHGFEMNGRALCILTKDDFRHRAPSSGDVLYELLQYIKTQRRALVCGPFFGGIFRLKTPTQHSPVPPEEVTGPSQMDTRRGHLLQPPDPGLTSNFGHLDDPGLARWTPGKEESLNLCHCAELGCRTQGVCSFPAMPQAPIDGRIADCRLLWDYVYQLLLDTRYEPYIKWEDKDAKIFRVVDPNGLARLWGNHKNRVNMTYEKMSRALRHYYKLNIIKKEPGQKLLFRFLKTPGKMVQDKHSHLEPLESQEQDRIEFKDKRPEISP
In short: as §1

ELF5 = biological target: T11, ELF5 (Homo sapiens, UniProt Q9UKW6-2 1-255); conditions: protein: recombinant; tags: N-terminal GST; dsDNA, one strand shown
T11 sequence: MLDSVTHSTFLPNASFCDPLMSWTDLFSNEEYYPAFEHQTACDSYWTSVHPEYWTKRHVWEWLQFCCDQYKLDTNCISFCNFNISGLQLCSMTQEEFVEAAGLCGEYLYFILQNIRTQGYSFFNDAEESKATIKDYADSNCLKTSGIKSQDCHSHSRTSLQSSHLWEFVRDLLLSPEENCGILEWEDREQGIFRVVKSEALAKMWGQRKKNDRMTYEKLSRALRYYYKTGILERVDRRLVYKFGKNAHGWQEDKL
In short: as §1

ETV3 = biological target: T12, ETV3 (Homo sapiens, UniProt P41162-2 1-143); conditions: protein: recombinant; tags: N-terminal GST; dsDNA, one strand shown
T12 sequence: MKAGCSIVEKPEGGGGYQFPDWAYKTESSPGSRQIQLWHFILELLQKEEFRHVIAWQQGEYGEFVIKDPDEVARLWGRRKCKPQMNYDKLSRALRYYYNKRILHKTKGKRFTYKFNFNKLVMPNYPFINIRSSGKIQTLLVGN
In short: as §1

ETV6 = ETV6 (Homo sapiens, UniProt P41212 1-452); conditions: protein: recombinant; tags: N-terminal GST; dsDNA, one strand shown
In short: as §1

Chain of CRX (O43186 whole entry): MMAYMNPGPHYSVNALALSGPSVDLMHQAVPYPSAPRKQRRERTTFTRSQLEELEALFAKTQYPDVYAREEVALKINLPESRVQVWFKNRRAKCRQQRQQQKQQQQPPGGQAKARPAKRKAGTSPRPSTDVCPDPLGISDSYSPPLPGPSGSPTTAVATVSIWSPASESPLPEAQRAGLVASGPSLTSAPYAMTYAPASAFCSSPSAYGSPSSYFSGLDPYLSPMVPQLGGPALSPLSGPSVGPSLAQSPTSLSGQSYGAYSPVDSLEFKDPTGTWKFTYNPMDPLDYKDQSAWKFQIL
Chain of ETV5 (P41161 whole entry): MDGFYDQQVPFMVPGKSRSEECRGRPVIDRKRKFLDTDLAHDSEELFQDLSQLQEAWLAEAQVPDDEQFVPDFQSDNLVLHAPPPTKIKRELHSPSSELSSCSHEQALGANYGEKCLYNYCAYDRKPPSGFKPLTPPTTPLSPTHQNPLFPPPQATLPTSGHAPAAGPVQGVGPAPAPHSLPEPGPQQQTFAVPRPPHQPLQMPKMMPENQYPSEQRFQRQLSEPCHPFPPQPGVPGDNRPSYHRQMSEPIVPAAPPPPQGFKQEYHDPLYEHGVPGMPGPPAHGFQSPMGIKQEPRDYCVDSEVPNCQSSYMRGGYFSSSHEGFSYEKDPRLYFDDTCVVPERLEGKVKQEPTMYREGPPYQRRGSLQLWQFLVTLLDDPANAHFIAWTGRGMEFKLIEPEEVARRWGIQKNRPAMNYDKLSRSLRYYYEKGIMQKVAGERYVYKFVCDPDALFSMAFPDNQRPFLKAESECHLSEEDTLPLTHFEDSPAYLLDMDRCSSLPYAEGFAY
Chain of ELF4 (Q99607 whole entry): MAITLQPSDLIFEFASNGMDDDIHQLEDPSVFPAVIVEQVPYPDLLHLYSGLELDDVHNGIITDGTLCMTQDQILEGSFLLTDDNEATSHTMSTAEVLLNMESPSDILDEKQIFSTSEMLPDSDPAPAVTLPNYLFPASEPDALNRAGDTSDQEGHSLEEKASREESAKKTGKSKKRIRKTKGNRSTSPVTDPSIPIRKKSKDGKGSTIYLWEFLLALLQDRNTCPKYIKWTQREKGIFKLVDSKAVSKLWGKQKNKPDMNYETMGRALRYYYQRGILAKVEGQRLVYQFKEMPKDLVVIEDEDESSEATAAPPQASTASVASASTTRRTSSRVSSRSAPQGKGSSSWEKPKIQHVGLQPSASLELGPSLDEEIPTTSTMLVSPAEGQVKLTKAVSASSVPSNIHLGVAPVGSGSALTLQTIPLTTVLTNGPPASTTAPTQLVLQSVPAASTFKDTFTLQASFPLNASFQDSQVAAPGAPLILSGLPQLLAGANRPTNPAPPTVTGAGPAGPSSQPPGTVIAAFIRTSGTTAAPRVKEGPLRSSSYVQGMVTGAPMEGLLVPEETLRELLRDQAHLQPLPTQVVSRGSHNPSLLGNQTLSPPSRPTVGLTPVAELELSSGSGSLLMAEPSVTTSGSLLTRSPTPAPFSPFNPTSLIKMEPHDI
Chain of ETV1 (P50549 whole entry): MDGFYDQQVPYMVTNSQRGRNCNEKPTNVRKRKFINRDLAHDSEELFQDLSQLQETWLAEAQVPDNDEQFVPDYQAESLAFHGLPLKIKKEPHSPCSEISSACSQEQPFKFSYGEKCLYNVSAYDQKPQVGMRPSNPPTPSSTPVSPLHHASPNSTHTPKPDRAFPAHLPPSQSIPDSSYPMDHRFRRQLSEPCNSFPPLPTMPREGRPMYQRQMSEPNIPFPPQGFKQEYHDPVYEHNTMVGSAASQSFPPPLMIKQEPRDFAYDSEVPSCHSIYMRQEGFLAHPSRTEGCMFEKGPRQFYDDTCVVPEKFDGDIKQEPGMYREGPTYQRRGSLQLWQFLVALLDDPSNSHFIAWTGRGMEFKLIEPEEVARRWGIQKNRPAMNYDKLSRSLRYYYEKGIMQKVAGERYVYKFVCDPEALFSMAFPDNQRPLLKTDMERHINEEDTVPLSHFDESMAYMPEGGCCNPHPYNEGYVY
Chain of ETV6 (P41212 whole entry): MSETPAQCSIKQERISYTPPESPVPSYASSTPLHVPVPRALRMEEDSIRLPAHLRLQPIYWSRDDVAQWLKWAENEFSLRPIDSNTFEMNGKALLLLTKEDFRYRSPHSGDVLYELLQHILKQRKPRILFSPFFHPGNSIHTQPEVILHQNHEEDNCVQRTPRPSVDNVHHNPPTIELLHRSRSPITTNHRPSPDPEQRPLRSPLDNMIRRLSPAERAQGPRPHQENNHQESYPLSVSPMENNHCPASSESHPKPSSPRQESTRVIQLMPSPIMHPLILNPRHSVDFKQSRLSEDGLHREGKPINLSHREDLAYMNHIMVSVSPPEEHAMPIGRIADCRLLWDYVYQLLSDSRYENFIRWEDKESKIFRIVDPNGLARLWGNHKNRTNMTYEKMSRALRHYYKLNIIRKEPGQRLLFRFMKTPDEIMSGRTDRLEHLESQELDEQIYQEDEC
Chain of HSF1 (Q00613 whole entry): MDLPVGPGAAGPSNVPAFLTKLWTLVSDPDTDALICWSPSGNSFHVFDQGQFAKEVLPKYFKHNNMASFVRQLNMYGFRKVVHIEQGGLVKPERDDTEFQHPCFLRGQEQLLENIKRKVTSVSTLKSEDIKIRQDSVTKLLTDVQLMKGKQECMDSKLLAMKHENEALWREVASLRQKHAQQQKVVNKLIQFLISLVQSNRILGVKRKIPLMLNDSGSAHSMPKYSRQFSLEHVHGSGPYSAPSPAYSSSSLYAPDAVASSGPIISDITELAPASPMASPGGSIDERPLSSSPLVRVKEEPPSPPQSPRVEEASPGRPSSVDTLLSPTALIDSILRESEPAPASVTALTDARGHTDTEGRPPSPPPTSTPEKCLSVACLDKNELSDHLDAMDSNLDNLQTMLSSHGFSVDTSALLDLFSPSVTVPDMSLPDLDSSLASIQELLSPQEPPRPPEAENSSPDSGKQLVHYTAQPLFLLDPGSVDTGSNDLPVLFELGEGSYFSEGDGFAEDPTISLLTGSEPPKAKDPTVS

TCTCAA
binding signal (FEV): 1.25 fold enrichment (6-mer frequency, TF over GST control)
binding signal (ETV5): 1.3 fold enrichment (6-mer frequency, TF over GST control)
binding signal (HSF1): 1.33 fold enrichment (6-mer frequency, TF over GST control)
binding signal (SPIC): 1.24 fold enrichment (6-mer frequency, TF over GST control)
binding signal (ELF4): 1.35 fold enrichment (6-mer frequency, TF over GST control)
binding signal (ELK4): 1.25 fold enrichment (6-mer frequency, TF over GST control)
binding signal (ETV2): 1.34 fold enrichment (6-mer frequency, TF over GST control)
binding signal (ELF3): 1.45 fold enrichment (6-mer frequency, TF over GST control)
binding signal (CRX): 1.39 fold enrichment (6-mer frequency, TF over GST control)
binding signal (ETV1): 1.3 fold enrichment (6-mer frequency, TF over GST control)
binding signal (ERF): 1.22 fold enrichment (6-mer frequency, TF over GST control)
binding signal (ETV3L): 1.28 fold enrichment (6-mer frequency, TF over GST control)
binding signal (ETS2): 1.25 fold enrichment (6-mer frequency, TF over GST control)
binding signal (SPDEF): 1.23 fold enrichment (6-mer frequency, TF over GST control)
binding signal (ETV7): 1.17 fold enrichment (6-mer frequency, TF over GST control)
binding signal (ELF5): 1.15 fold enrichment (6-mer frequency, TF over GST control)
binding signal (ETV3): 1.3 fold enrichment (6-mer frequency, TF over GST control)
binding signal (ETV6): 1.27 fold enrichment (6-mer frequency, TF over GST control)
